Assay outcomes: PubChem, several laboratories
A selection: hits, their analogues and other compounds. The true share with any hit is near 6.6%.
BoNT-F LC inh = BoNT/F light chain protease inhibitors, primary screen, biochemical, flow cytometry, MLPCN library. Botulinum neurotoxin type F light chain protease (Clostridium botulinum). Multiplex microsphere protease cleavage assay. inhibition, % at 10 µM. 360,000 compounds, 0.22% hits. AID 588497, 2011; in the data active = inhibition above about 35%, passing the limit was not always enough; inconclusive = no clear call, values can overlap the other calls
BoNT A protease = BoNT/A light chain protease inhibitors, primary screen, biochemical, flow cytometry, MLPCN library. multiplex microsphere protease substrate cleavage. inhibition, % at 10 µM. 360,000 compounds, 0.17% hits
GDH-TPI inh = GDH-TPI coupling enzyme inhibitors, primary screen, artefact control for M. tuberculosis FBA inhibitor project, biochemical, absorbance, full deck. inhibition, % at 4.8 µM. GDH-TPI coupled enzyme counterscreen, NADH absorbance. 360,000 compounds, 1.2% hits; in the data active = inhibition above about 30%
Anthrax LF inh2 = Bacillus anthracis LF protease inhibitors, primary screen, biochemical, multiplex microsphere, MLPCN library; Lethal factor (Bacillus anthracis), P15917; multiplex microsphere protease cleavage assay; inhibition, % at 10 µM; 360,000 compounds, 0.12% hits
Target sequence (P15917 whole entry, looked up): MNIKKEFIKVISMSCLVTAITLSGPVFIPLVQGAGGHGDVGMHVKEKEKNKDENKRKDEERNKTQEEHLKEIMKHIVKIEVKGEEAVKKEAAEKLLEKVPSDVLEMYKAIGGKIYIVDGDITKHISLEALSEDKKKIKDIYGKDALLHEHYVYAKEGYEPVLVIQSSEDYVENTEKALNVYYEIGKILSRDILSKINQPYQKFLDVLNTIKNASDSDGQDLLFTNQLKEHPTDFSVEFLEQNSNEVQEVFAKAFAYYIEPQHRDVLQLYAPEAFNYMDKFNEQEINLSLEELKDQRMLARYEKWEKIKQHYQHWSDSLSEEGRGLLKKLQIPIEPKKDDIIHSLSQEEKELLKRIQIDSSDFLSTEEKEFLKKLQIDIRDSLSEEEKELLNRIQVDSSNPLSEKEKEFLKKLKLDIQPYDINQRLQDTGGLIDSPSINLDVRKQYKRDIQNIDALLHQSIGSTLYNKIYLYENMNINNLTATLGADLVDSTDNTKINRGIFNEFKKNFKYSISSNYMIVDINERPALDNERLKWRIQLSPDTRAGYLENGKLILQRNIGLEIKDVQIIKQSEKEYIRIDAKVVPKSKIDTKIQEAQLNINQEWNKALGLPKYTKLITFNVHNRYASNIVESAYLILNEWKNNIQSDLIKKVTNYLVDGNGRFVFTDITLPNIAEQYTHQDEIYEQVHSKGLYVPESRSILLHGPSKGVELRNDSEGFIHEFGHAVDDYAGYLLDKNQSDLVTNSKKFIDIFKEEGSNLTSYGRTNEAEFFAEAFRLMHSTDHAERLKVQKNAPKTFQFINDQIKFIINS
FBA Mtb inh = Mtb FBA enzyme inhibitors, primary screen, biochemical, fluorescence, strain H37Rv; Fructose-bisphosphate aldolase (Mycobacterium tuberculosis (strain ATCC 25618 / H37Rv)), …; purified M. tuberculosis FBA, fluorescence read-out; inhibition, % at 1 µM; 360,000 compounds, 2.3% hits; in the data active = inhibition above about 27%
Bead autofluor = flagged as autofluorescent in microsphere protease counterscreen. compound autofluorescence counterscreen, microsphere flow cytometry; active compounds read high. fluorescence intensity (test concentration not listed). 360,000 compounds, 3.1% hits. AID 624483; in the data active = fluorescence intensity above about 16000; inconclusive = no clear call, values can overlap the other calls
Numbers stand for hits; . = inactive; ? = inconclusive; / = no result given; + = active, no number. Cut-off read from the data, not from the text of the source, unless noted: active = inhibition above about 30%; inconclusive = no clear call, values can overlap the other calls; inactive = below that.

SMILES	BoNT-F LC inh	BoNT A protease	GDH-TPI inh	Anthrax LF inh2	FBA Mtb inh	Bead autofluor
CCOC(=O)c1oc2nc(CC(C)C)c3c(c2c1N)CCCC3	.	.	.	.	137	.
COc1cc(C(=O)NCCC2=CCCCC2)cc(OC)c1OC	.	.	.	.	.	22928
COc1ccccc1NC(=O)/C(=C/c1cccs1)NC(=O)c1ccco1	/	/	.	/	.	/
O=[N+]([O-])c1ccc(C(=Nc2cccc3ccccc23)N2CCOCC2)cc1	.	.	.	.	.	17545
CC(NS(=O)(=O)c1ccc(F)cc1)C(c1cccs1)N1CCN(C)CC1 (stereo unspecified)	.	.	.	.	.	24274
COc1ccc(N2CCN(c3cc(C(=O)NC4CCCCC4)ncn3)CC2)cc1OC	.	.	.	.	.	.
Cc1ccc(C(=O)N/C(=C/c2cccc([N+](=O)[O-])c2)C(=O)NC(C)C)cc1	.	.	.	.	.	.
Cc1ccc(/C=N/Nc2nncc(-c3ccccc3)n2)o1	.	.	44.2	.	.	.
CCc1cc2c(=O)c(-c3ccc4c(c3)OCCO4)c(C)oc2cc1OS(C)(=O)=O	.	.	.	.	.	.
O=C(c1ccsc1)N1CCCC(N2CCOCC2)C1 (stereo unspecified)	.	.	.	.	.	.
O=C(NNC(=O)c1csc(N2CCOCC2)n1)c1ccc(Cl)nc1	.	.	.	.	.	.
CCOC(=O)c1nnc(-c2cccs2)nc1NC(C)C	.	.	31	.	.	.
O=C(CSc1ncnc2c1oc1ccccc12)Nc1cccc(C(F)(F)F)c1	.	.	.	.	.	.
COC(=O)C1=C(C)N(Cc2ccc(OC)cc2)C(=O)C1	.	.	.	.	.	20549
CC(C)C[C@H]1C(=O)N2CCC[C@H]2[C@]2(O)O[C@](NC(=O)[C@@H]3C=C4c5cccc6[nH]cc(c56)C[C@H]4N(C)C3)(C(C)C)C(=O)N12	.	.	.	.	.	.
O=C1c2ccccc2S(=O)(=O)c2cc(C(=O)N3CCC(O)CC3)ccc21	.	.	.	.	.	.
O=C(c1cccc(C(F)(F)F)c1)N1CCC(O)(CS(=O)(=O)Cc2ccc(Cl)cc2)CC1	.	.	.	.	.	17295
Cc1ccc2nc(N=C(N)N)nc(C)c2c1	.	.	.	.	.	.
O=C(O)CN1C(=O)/C(=C\c2cc([N+](=O)[O-])ccc2OCc2ccccc2Cl)SC1=S	.	.	.	32.3	.	.
C=CCn1c(CNC(=O)c2ccco2)nnc1SCC(=O)c1ccc(F)cc1	.	.	.	.	.	.
O=C(Nc1nc2c(s1)CCCC2)C1CCCN1C(=O)c1cccs1 (stereo unspecified)	.	.	.	.	.	16410
CCOc1cc(C2c3c(oc4cc(C)c(Cl)cc4c3=O)C(=O)N2Cc2ccco2)ccc1O (stereo unspecified)	.	.	.	.	.	21623
COc1ccc(N2C(=O)c3ccccc3NC23C(=O)N(C)c2ccccc23)cc1 (stereo unspecified)	.	.	.	.	.	17048
CCC(C)NCCCCOc1ccc(C)cc1[N+](=O)[O-] (stereo unspecified)	.	.	.	.	.	20177
CCOC(=O)c1c(-c2ccc(OC)cc2)oc2ccc(OC(=O)N(C)C)cc12	.	.	.	.	+	.
SMILES	BoNT-F LC inh	BoNT A protease	GDH-TPI inh	Anthrax LF inh2	FBA Mtb inh	Bead autofluor
Cc1ccccc1C(NC(N)=O)c1ccccc1 (stereo unspecified)	.	.	.	.	.	16482
CC(Sc1ccccn1)C(=O)Nc1ccccc1 (stereo unspecified)	.	.	.	.	.	20487
Cc1ccc(O)c(C=Nc2cc(C)ccc2O)c1	.	.	.	.	.	.
O=C(Nc1nc2cc3c(cc2s1)OCO3)c1ccco1	.	.	34.9	.	.	.
O=C1C(Cl)=C(NCCc2ccccc2)C(=O)N1CCc1ccccc1	.	.	.	.	.	.
COc1ccc(S(=O)(=O)N2CCC[C@H]2C(=O)N2CCC[C@H]2C(=O)NCc2ccc(F)cc2F)cc1C	.	.	/	.	/	.
COc1ccc(CNc2ncc(-c3ccc(Cl)cc3)n2C)c(OC)c1OC	.	.	.	.	.	.
c1ccc(Cc2nnc3sc(-c4ccccn4)nn23)cc1	.	?	.	.	.	21625
Cc1ccc(S(=O)(=O)NCCC(=O)NCc2ccccc2)cc1	.	.	.	.	.	21858
COc1cc(/C=N/Nc2nc3c(c(=O)n(C)c(=O)n3C)n2Cc2ccccc2)ccc1OC(=O)c1ccco1	.	.	33.0	.	.	.
Cc1c(CC(=O)O)c(=O)oc2c(C)c(OCc3nn[nH]n3)ccc12	.	.	.	.	147	.
O=C(COC(=O)c1cc2ccccc2oc1=O)Nc1cccc(Br)c1	/	/	.	/	.	/
COC(=O)c1ccc(CN2C(=O)c3ccccc3C2=O)cc1	.	.	.	.	.	.
O=C(O)C1CC=CCC1C(=O)N1CCN(c2nc(-c3ccccc3Cl)c3cc(Br)ccc3n2)CC1 (stereo unspecified)	.	.	.	.	.	16567
CCN(CC)CCCN(C(=O)Cn1nnc(-c2ccc(OC)c(OC)c2)n1)C(C(=O)NC(C)(C)C)c1ccc(F)cc1 (stereo unspecified)	.	.	.	.	.	.
CCOC(=O)c1cnc2c(C)cc(C)cc2c1NCCCN1CCOCC1	.	.	.	.	.	.
CC(C)CNC(=O)c1ccc(NC(=O)c2cccs2)cc1	.	.	.	.	.	.
CCN(CC(=O)Nc1cc(Cl)ccc1C)C(=O)CCS(=O)(=O)c1ccc(C)cc1	.	.	.	.	.	?
NC(=O)c1ncn([C@@H]2O[C@H](CNC(=O)[C@H](N)CSCc3ccccc3)[C@@H](O)[C@H]2O)n1	.	.	.	.	.	.
CCCN(CCC)CCNC(=O)C(NS(=O)(=O)c1ccc2c(c1)CCC(=O)N2)c1ccccc1 (stereo unspecified)	.	.	.	.	.	23934
COc1cccc(C2NC(=O)c3ccccc3O2)c1OC (stereo unspecified)	.	?	.	.	.	18893
O=C1NC[C@H](CCCCN2CCN(Cc3ccccc3)C(=O)C2=O)N(Cc2ccccc2)C1=O	.	.	/	.	/	.
O=C(O)CCc1nc2cc(C(F)(F)F)ccc2n(Cc2ccccc2)c1=O	.	.	.	.	.	.
O=C1NC(=O)/C(=C/c2cccc3ccccc23)S1	/	/	37.1	/	.	/
O=C(Nc1nc2ccc(S(=O)(=O)N3CCCCC3)cc2s1)c1cccnc1	.	.	40.1	.	.	21943
O=C(O)Cn1c(-c2ccccc2)nc2ccccc21	.	.	.	.	.	.
